Many of the other results were omitted from the sample, so hits are more common in it than they were.
hDAT+cocaine: changed human dopamine transporter uptake under cocaine IC80 | B-score at 10 µM | Q01959 | LLC-PK1 hDAT cells, [14C]-dopamine uptake with cocaine IC80; actives deviate in either direction | actives 1.3% (n = 110,000);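 active means Z score or B-score, a plate-position-corrected score, falls beyond the plate's 99.7% confidence bounds, in either direction; inactive means both scores lie inside the 99.7% bounds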;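 further: scored against the spread of the other compound wells on the same plate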
D1 mod: D1 dopamine receptor (human) allosteric modulation; HEK293 D1, CRE-luciferase, dopamine EC30 potentiation; actives deviate in either direction; P21728; B-score at 10 µM; actives 5.9% (n = 58,000);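 active means luminescence count or its row- and column-corrected plate score outside the 99.7% band of the plate's sample wells, on either side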
Target sequence (P21728 whole entry, looked up): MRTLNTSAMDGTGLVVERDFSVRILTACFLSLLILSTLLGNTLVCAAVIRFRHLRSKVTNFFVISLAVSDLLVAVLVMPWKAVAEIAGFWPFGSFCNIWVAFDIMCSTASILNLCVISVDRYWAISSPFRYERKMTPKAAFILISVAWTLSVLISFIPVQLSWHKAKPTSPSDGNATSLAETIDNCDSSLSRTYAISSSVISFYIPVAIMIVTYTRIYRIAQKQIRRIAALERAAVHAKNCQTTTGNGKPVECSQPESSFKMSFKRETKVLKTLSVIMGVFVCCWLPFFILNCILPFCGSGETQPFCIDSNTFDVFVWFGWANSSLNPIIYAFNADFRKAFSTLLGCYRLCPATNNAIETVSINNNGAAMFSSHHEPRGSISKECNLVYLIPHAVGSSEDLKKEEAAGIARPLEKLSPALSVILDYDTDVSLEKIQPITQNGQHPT
BAP1 inh: human BAP1 deubiquitinase inhibition | calls only at 20 µM | recombinant BAP1, Ub-AMC hydrolysis fluorescence kinetic; stronger effect = lower value | Q92560 | actives 0.48% (n = 72,000);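 active means activity remaining at or below 50% of control, provided the compound also passes the data quality filters; inactive means the rest, including low values that fail the filters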;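 further: 100% = DMSO wells rate and 0% = substrate alone blank rate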
Active calls of the source: *; i = inactive; nt = no result given; ! = repeats disagree.

SMILES	hDAT+cocaine	D1 mod	BAP1 inh
O=C1CC(c2ccc(Cl)cc2)CC2=C1C(c1cccc(F)c1)Nc1ccccc1N2 (stereo not drawn)	nt	nt	i
COc1ccc(-c2cn3c(C)c(C(=O)Nc4cccc(NC(C)=O)c4)sc3n2)cc1	0.79	0.41	nt
Cc1cc(C)cc(Oc2ccccc2C=O)c1	0.037	nt	nt
CCN(CC)c1ccc(C2C3CCCCC3(O)CCN2CC(=O)N2CCCCC2)cc1 (stereo not drawn)	-7.9*	-0.78	i
O=C(c1ccc(C(=O)N2CCC(c3ccccc3)CC2)s1)N1CCC(c2ccccc2)CC1	nt	nt	i
COc1ccc(C=Cc2ccc([N+](=O)[O-])cc2)c(OC)c1	nt	nt	i
O=C1NC(c2cccc(F)c2)Nc2sc3c(c21)CCCC3 (stereo not drawn)	nt	nt	i
COc1ccc(CNC(=O)CSc2nc(-c3ccccc3)cc(-c3cccs3)c2C#N)cc1	-0.5	nt	nt
CCc1ccccc1NC(=O)c1ccc(CN2CCC(Cc3ccccc3)CC2)cc1	-6.9*	nt	nt
O=C(NCCN1CCCC1)c1ccc2c(=O)n(CCc3ccccc3)c(=O)[nH]c2c1	-8.2*	-3.7*	nt
COc1ccc(C(=O)NCC(=O)n2nc(C)cc2C)cc1OC	-0.32	nt	i
CCCCC(O)(CCN1CCOCC1)c1ccc(Cl)cc1 (stereo not drawn)	-1.8	nt	nt
COc1ccc(N=c2oc3c(OC)cccc3cc2C(=O)NCc2ccco2)cc1OC	0.041	-3.9*	i
Cn1c(=O)c2c(nc(OCc3cccnc3)n2Cc2c(F)cccc2Cl)n(C)c1=O	2.1	0.52	i
COC(=O)c1ccc(N2C(=O)CC(NCCc3ccc(S(N)(=O)=O)cc3)C2=O)cc1 (stereo not drawn)	nt	nt	i
O=C(NCCc1ccc(Cl)cc1)C1CCN(S(=O)(=O)c2cccc3nonc23)CC1	-2.2*	-0.096	i
CC1=C(C(=O)OCC2CCCO2)C(c2cccs2)C2=C(CC(C)(C)CC2=O)N1 (stereo not drawn)	nt	nt	i
CCOC(=O)c1ccc2nc(C)c3c(c2c1)OC(C)C3 (stereo not drawn)	0.17	-2.7*	nt
O=C(NCc1ccncc1)C1CCCCC1	-8*	nt	nt
COc1ccccc1N=c1scc(-c2ccc3c(c2)NC(=O)CO3)n1CC1CCCO1 (stereo not drawn)	0.55	-2.8*	i
COC(=O)c1c(NC(=O)Cc2ccccc2)sc(C)c1C	-0.15	nt	nt
COc1ccc(C2CC(C(F)(F)F)n3nc(C(=O)NCc4c(C)nn(C)c4C)c(Cl)c3N2)cc1 (stereo not drawn)	0.32	-3.1*	i
COc1ccc(-c2cn3c4c(sc3n2)CCCC4)cc1	1.8	-5*	i
c1ccc(N(c2ccccc2)c2nc(N3CCCC3)nc(-n3ccnc3)n2)cc1	nt	-0.23	i
C=CCSc1nc2sc(-c3ccccc3)cc2c(=O)n1N	-0.35	nt	nt
SMILES	hDAT+cocaine	D1 mod	BAP1 inh
CC1CCc2nc(NC(=O)C3CCCO3)sc2C1 (stereo not drawn)	-0.66	-4.6*	i
O=S(=O)(c1cc(-c2nnc(-c3ccc(Br)cc3)o2)ccc1Br)N1CCCCCC1	3.3*	nt	nt
Cc1nc2cc(N=Cc3ccccc3[N+](=O)[O-])ccc2n1C	nt	nt	i
Cc1ccc(C(=O)C[n+]2ccc3ccccc3c2)cc1[N+](=O)[O-]	nt	nt	i
CS(=O)(=O)N1CCC(C(=O)NCc2ccncc2)CC1	-0.98	-0.015	i
Cc1ccc(Nc2nc(N)nc(CN3CCN(C)CC3)n2)cc1C	-0.021	0.059	i
O=C(N[C@@H](Cc1ccccc1)C(=O)OCc1ccccc1)c1nc[nH]c1C(=O)NCc1ccccc1	1.6*	nt	nt
Cc1sc2ncnc(Sc3nnnn3-c3ccccc3)c2c1C	-0.34	-4.8*	nt
CC(=O)c1ccc(C(=O)Nc2nc3c(ccc4ccccc43)s2)cc1	nt	nt	i
CCCCCn1c(=O)[nH]c2cc(C(=O)NCCCN(CC)CC)ccc2c1=O	-3.7*	-0.11	nt
COc1ccccc1N1CCN(C(=O)CSc2nc3ccccc3c(=O)n2CC2CCCO2)CC1 (stereo not drawn)	1.9	-1.5	i
COCCOC(=O)c1[nH]c2c(c1C)C(=O)CC(c1cc(OC)ccc1OC)C2 (stereo not drawn)	-0.045	0.13	i
CCOCC(=O)Nc1cc(C(=O)OC)ccc1C(=O)OC	-0.077	0.065	i
O=C(CSc1nc2ccccc2s1)CSc1nc2ccccc2s1	-0.89	nt	nt
Cc1ccc2nsnc2c1S(=O)(=O)N(Cc1cc2cccc(C)c2[nH]c1=O)CC1CCCO1 (stereo not drawn)	-0.57	-5.1*	i
C=COc1ccc(NC(=O)c2ccccc2C(=O)O)cc1	nt	nt	i
Cc1nc(=O)c(-c2ccccc2)c(C)n1-c1ccccc1O	-1.3	-5.6*	i
Cn1c(=N)c(S(=O)(=O)c2ccc(Cl)cc2)cc2c(=O)n3ccccc3nc21	nt	4.8*	i
O=C1CC(c2ccncc2)c2cc3c(cc2N1)OCCO3 (stereo not drawn)	0.011	1.1	i
CCOc1ccc(CCNC(=O)CCn2cccc2)cc1OCC	-4.3*	2.5	i
COc1cccc(C2C3(C#N)C(N)=NC(OC)(OC)C23C#N)c1 (stereo not drawn)	-0.76	nt	nt
CCCCN(C)CCCNC(=O)c1cccc(N2CCCC2=O)c1	-1.1	-5.8*	i
Cn1c2ccccc2c2nnc(SCC(=O)N3c4ccccc4Sc4ccccc43)nc21	nt	nt	i

Screens: PubChem, several laboratories
